# According to ChEMBL document CHEMBL1157539, “Thousands of chemical starting points for antimalarial lead identification” (Nature, 2010):
# System: Plasmodium falciparum
# Assay: GSK_TCMDC: Inhibition of Plasmodium falciparum 3D7 in whole red blood cells, using parasite LDH activity as an index of growth. Test compounds present at 2uM
# Assay type: functional
row,SMILES,Inhibition [%]
1,O=C(Nc1ccc(Cl)cc1)Nc1ccc(-c2cccc(-c3nc4cc(F)ccc4[nH]3)c2)cc1,100
2,CC1CN(Cc2cccc(-c3ccc(-c4nc5cc(F)ccc5[nH]4)cc3)c2)CC(C)O1.O=C(O)C(F)(F)F (configuration not stated),87
3,CN(C)c1ccc(-c2csc(C(=O)NC3CCN(Cc4ccc(C(C)(C)C)cc4)C3)c2)cc1.O=C(O)C(F)(F)F (configuration not stated),99

# System: Plasmodium falciparum
# Assay: GSK_TCMDC: Inhibition of Plasmodium falciparum Dd2 in whole red blood cells, using parasite LDH activity as an index of growth. Test compounds present at 2uM
# Assay type: functional
row,SMILES,Inhibition [%]
1,O=C1c2cc(I)ccc2SC1c1ccccc1 (configuration not stated),98
2,O=C(N[C@@H](CC1CCCCC1)C(=O)NCCN1CCCCC1)c1ccc(O)c(-c2cccc(C(F)(F)F)c2)c1,97
3,COc1ccc(C(=O)CCC(=O)N(CCSC(C)(C)C)Cc2ccc(-c3ccc(CNCCc4ccc(S(C)(=O)=O)cc4)cn3)cc2)cc1F.O=C(O)C(F)(F)F,42
4,NC(=O)c1ccccc1OCC(=O)Nc1cccc(-c2ccc(-c3nc4ccccc4[nH]3)cc2)c1,46
5,COCCN(CCOC)c1ncc(-c2ccsc2)c(-c2nc(C)c(C)s2)n1,63
6,O=C(Nc1ccc(Cl)cc1)Nc1ccc(-c2cccc(-c3nc4ccccc4[nH]3)c2)cc1,78
7,COc1cc(OC)c(NC(=O)Nc2ccnc3ccccc23)cc1Cl,9
8,Cc1cccc(CNc2ncc(C)c(NCCC(=O)Nc3ccccc3)n2)c1.O=C(O)C(F)(F)F,10
9,Cc1c(NC(=O)COc2ccc(Cl)cc2C(=O)c2cc(F)cc(C(F)(F)F)c2)ccc2ncsc12,18
10,CCn1c(SCC(=O)Nc2cc(C(F)(F)F)ccc2Cl)nc2ccccc2c1=O,95
11,Cc1cc(N2CCCC2)nc(Nc2ccc(NC(=O)C(C)Oc3ccccc3)cc2)n1 (configuration not stated),58
12,CC1(C)N=C(N)N=C(N)N1c1ccc(Br)cc1.Cl,4
13,COc1cc(C2C(Oc3ccccc3)C(=O)N2Cc2ccc(F)cc2)cc(OC)c1OC (configuration not stated),97
14,CN1CCc2ccc(NC(=O)Nc3cccc([N+](=O)[O-])c3)cc2C1,3
15,Cc1noc(-c2cccs2)c1C(=O)NC(C)c1cccc2ccccc12 (configuration not stated),95
16,Cc1cc(NC(=O)NCCN2CCC(NC(=O)c3ccc(C(F)(F)F)cc3)CC2)c2ccccc2n1.O=C(O)C(F)(F)F,75
17,O=C(NC(NC(=S)Nc1ccc([N+](=O)[O-])cc1)C(Cl)(Cl)Cl)c1cccc(Cl)c1 (configuration not stated),100

row,SMILES,Inhibition [%]
1,Cc1cc(Cl)c(S(=O)(=O)N2CCc3ccccc32)cc1OCC(=O)NC1CCCCC1,93
2,CCCCN(Cc1cnccc1-c1ccc(Br)cc1)c1ccc(C(O)(C(F)(F)F)C(F)(F)F)cc1.O=C(O)C(F)(F)F,45
3,CCN(CC)S(=O)(=O)c1ccc(C=CC(=O)Nc2cc(Cl)ccc2N2CCOCC2)cc1,65
4,Cc1c(C)n(C2CCCCC2)c2ncnc(OC3CCN(CC(=O)N4CCCC4)CC3)c12,59
5,CC(=O)c1ccc2c(c1)CCN(CCC1CCC(NC(=O)c3cc4ccccc4[nH]3)CC1)CC2.Cl (configuration not stated),47
6,NCCCN(Cc1ccc(Cl)c(Cl)c1)C(=O)Nc1ccc(Cl)c(Cl)c1,41
7,O=C(Nc1cccc(-c2cccc(-c3nc4cc(C(F)(F)F)ccc4[nH]3)c2)c1)c1ccoc1,61
8,CCOC(=O)c1ccc(NC(=O)N[C@@H](Cc2ccccc2)C(=O)NC2CCN(Cc3ccc(O)c(OC)c3)C2)cc1 (some centres not stated),0
9,Br.N=C1N=C(N)NC2(CCCCC2)N1OCCOc1ccc(Cc2ccccc2)cc1,22
10,COc1cc(C)c(NC(=O)c2cccc3c(=O)c(C)c(-c4ccccc4)oc23)cc1OC,32
11,CCCCCCCN1CC[C@@H](CCCc2ccnc3ccc(OCCN4CCNCC4)cc23)[C@@H](CC)C1.Cl,98
12,COc1ccc(NC(=O)Nc2ccc(C)c(-c3ccc(C(=O)NCCN4CCCC4)cc3)c2)cc1,1
13,COc1ccc(S(=O)(=O)N2CCC(NS(=O)(=O)c3ccc(F)cc3)CC2)cc1,0
14,COc1cc2c(c(Cl)c1OC)CCN(Cc1ccccc1)CC2c1ccc(NC(=O)C(F)(F)F)cc1 (configuration not stated),79
15,CC(C)C(NC(=O)Cc1cccc2ccccc12)C(=O)Nc1cccc(C#N)c1 (configuration not stated),91
16,COc1ccc2nccc([C@@H](O)CN3CCC(NC(=O)C(c4cc5ccccc5o4)N4CCN(c5ccccc5OC)CC4)CC3)c2c1 (some centres not stated),83
17,CCN(CC)CCCC(C)Nc1c2cc(OC)ccc2nc2cc(Cl)c([N+](=O)[O-])cc12 (configuration not stated),89
